Source: PubChem
Tau fluor cs – counter-screen for tau fibril formation inhibitors. tau K18 P301L Alexa594 fluorescence, heparin fibrillization. Potency, µM (series often up to 57.7 µM), without a hit: at the top dose activity change, negative = decrease. 280,000 compounds, 0.93% hits; also: nearly all actives have a fitted effect of over 55% in size
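Human tau K18 P301L (15 uM unlabeled, 0.24 uM Alexa 594-labeled) in 100 mM sodium acetate pH 7 with 20 uM heparin, 6 hr at 37 C. ThT 30 uM added, 1 hr ambient; Alexa 594 FP and total fluorescence read at 555/632 nm.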
Tau fibril FP – tau fibrillization inhibition (FP); Potency, µM (highest dose often 57.7 µM), without a hit: top-dose activity, negative = inhibition, usual class: inhibitors; AID 1468; 280,000 compounds, 0.39% hits; K18 P301L tau heparin fibrillization, Alexa594 FP, 6 h; P10636; also: nearly all actives have a fitted effect of over 55% in size
Target sequence (P10636 561-689 P618L limits assumed): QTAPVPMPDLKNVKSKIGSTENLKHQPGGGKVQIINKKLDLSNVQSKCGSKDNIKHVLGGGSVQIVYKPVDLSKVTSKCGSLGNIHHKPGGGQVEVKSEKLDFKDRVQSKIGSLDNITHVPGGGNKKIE
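K18 P301L tau (15 uM unlabeled/0.24 uM Alexa 594-labeled, final) + compound + heparin 20 uM final; 100 mM NaOAc pH 7; 6 hr 37 C; ThT 30 uM final added, 1 hr RT; FP ex 555/em 632 nm.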
TR SRC2 fluor cs – Texas Red fluorescence interference in TRb-SRC2 counter-screen; TRb/SRC2 Texas Red total fluorescence interference; Potency, µM (series often up to 106 µM), without a hit: at the top dose fluorescence change, negative = quenching; 280,000 compounds, 0.29% hits; AID 1479; active = well fitted curve in either direction with a large enough effect; inconclusive = small, poorly fitted or top-dose-only effect
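Flags fluorescent or light-absorbing compounds by total fluorescence, S + 2P, at 555 nm excitation and 632 nm emission. Mixture: 20 nM Texas Red SRC2 peptide, 0.6 uM human TRb LBD, 1 uM T3, 5% DMSO; compound exposure 5 h at ambient temperature.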
TRb-SRC2 inh – disrupts binding of human TR beta to SRC2 | P10828 | TRbeta-SRC2 peptide binding, fluorescence polarization; receptor liganded with 1 µM T3 | Potency, µM (series often up to 106 µM), without a hit: at the highest dose activity change, negative = inhibition, actives largely listed as inhibitors | 280,000 compounds, 0.065% hits;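 also: plate controls were bound peptide for no effect and peptide without receptor for full effect; nearly all actives have a fitted effect of over 50% in size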
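Fluorescence polarization of 20 nM Texas Red SRC2 peptide with 0.6 uM human TRb ligand-binding domain, in Tris buffer with 1uM T3 and 5% DMSO. Incubated 5 hr ambient; normalized to unbound and bound controls.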
GoLoco inh red – RGS12 GoLoco-Gai1 interaction inhibition | Gai1:RGS12 GoLoco peptide FP, rhodamine, 10 min | 230,000 compounds, 0.44% hits | P63096 | Potency, µM (highest dose often 61.6 µM), for inactives: top-dose activity, negative = inhibition, actives largely listed as inhibitors; active = well fitted inhibition curve with a large enough effect, not every such curve was filed as active; inactive = no such curve, though single readings can be large or run the other way; also: nearly all actives have a fitted effect of over 30% in size
Target sequence (P63096 whole entry, looked up): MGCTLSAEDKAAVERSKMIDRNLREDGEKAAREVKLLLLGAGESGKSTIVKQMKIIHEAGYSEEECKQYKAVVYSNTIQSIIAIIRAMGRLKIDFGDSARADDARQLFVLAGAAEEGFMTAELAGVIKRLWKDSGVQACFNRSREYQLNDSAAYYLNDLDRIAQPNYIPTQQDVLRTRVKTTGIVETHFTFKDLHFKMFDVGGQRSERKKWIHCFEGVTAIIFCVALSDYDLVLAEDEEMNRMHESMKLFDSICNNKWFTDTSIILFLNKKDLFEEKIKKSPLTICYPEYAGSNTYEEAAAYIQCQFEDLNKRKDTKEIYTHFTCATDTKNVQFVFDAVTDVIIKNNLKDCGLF
Tau ThT inhib – tau fibrillization inhibition (ThT binding) | P10636 | recombinant tau K18 P301L (four-repeat tau fragment), heparin-induced fibrillization, ThT fluorescence | Potency, µM (top dose mostly 57.4 µM), inactives show at the highest dose activity, negative = inhibition, hits mostly inhibitors | 270,000 compounds, 2.1% hits | AID 1460; also: nearly all actives have a fitted effect of over 55% in size
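Tau K18 P301L fragment (15 uM unlabeled plus 0.24 uM Alexa 594-labeled) in 100 mM sodium acetate pH 7 with compound, fibrillization induced by 20 uM heparin for 6 hr at 37 C. Thioflavin T (30 uM) added, fluorescence read after 1 hr (ex 450, em 510 nm).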
The depositor's hits bear a star; ? = inconclusive; . = no result given; [ ] = remark or other dose. A selection: hits, their analogues and other compounds. The true share with any hit is near 3.2%. Unless noted, calls follow the shape of the dose curve; as a rule, active = well fitted curve in the direction sought with a large enough effect; inconclusive = small, poorly fitted or top-dose-only effect, or another doubt; inactive = no such curve, though single readings can be large; an effect the other way counts as inactive or inconclusive. Unless noted, % is scaled to controls: 0 for no effect and ±100 for the full control effect; potency is read from the fitted curve at half-maximal effect.

SMILES	Tau fluor cs	Tau fibril FP	TR SRC2 fluor cs	TRb-SRC2 inh	GoLoco inh red	Tau ThT inhib
Cc1c(NC(=O)/C(C#N)=C/c2ccc(-c3cccc(Cl)c3)o2)c(=O)n(-c2ccccc2)n1C	-7.2%	8.3%	-0.8%	6.2%	9.1%	12.6µM*
C/C(CC(=O)N1CCN(C=O)CC1)=N\NC(=O)c1cc2ccccc2cc1O	?	?	44.7µM*[quencher]	29.6%	14.0%	25.1µM*
Cc1cc(N2CCN(C)CC2)nc2ccc(NC(=O)Nc3ccccc3)cc12	17.8µM*[quencher]	?	-2.7%	3.5%	.	?
CC/C=C\CC[C@H](O)C1=CCCCC1=O	-24.3%[11.6 µM]	-21.9%[11.6 µM]	-0.6%[11.2 µM]	1.8%[11.2 µM]	.	-16.3%[11.5 µM]
Cc1cc(N2CCOCC2)nc2ccc(NC(=S)NCc3ccc4c(c3)OCO4)cc12	14.1µM*[quencher]	?	-1.2%	6.1%	-1.3%	?
Cc1cc(N2CCN(C)CC2)nc2ccc(NC(=O)c3cccnc3Cl)cc12	-16.6%	-5.1%	-3.7%	-2.7%	3.5%	?
CCCCCC/C(C)=C1/SC(=S)NC1=O	-14.4%	0.4%	-1.6%	-5.8%	14.4%	-20.0%
CC1CCc2c(cc(-c3ccccc3)n2-c2ccc(C(=O)NC(C)C)cc2)C1 (stereo unspecified)	?	11.2µM*	1.7%	-5.0%	.	?
CC(C)(C)c1ccc2c(c1)C(=O)c1ccccc1C2=O	-28.6%	6.1%	-5.9%	-1.6%	.	-12.4%
CCCCCCN1C=C/C(=C\C=C(C#N)C#N)c2ccccc21	-9.6%	-19.3%	44.7µM*[fluorescent]	39.8µM*	240.5%	?
CCN(CC)c1ccc(/C=N/Nc2ccccc2)c(O)c1	?	?	9.8%	-21.2%	-1.9%	25.1µM*
O=C1C2=C(Nc3ccccc3SC2c2ccc(C(F)(F)F)cc2)c2ccccc21 (stereo unspecified)	2.82µM*[quencher]	10µM*	0.4%	-1.4%	.	?
COc1cc(OC)c(NC(=O)C2CCCN(c3ncnc4c3nc3n4CCCCC3)C2)cc1Cl (stereo unspecified)	-14.1%	5.5%	17.8µM*[quencher]	-8.1%	.	?
CCOC(=O)c1[nH]c2ccccc2c1NC(=O)c1ccccc1OCC	14.1µM*[quencher]	6.5%	-4.5%	-1.7%	.	?
COc1cccc(-c2cnc(NCc3cc(Cl)ccc3O)n2C)c1	20µM*[quencher]	15.2%	-3.6%	-11.3%	-0.5%	?
COc1ccccc1NC(=O)c1ccc(N)cc1	2.3%	1.5%	2.0%	9.6%	19.7%	-11.8%
N#Cc1ccccc1OCC(O)CNCCNC(=O)Nc1ccccc1 (stereo unspecified)	-4.8%	-7.2%	-0.9%	1.6%	17.5%	-2.8%
CNC(=S)Nc1ccc(-c2nc3ccc(C)cc3s2)cc1	?	?	-0.8%	0.4%	-3.0%	15.2%
Nc1ccc(-c2nc3cc(N)ccc3s2)cc1	?	-1.1%	-5.3%	-3.2%	15.8%	14.1µM*
CCOC(=O)c1ccc(N2CSC3=C(C#N)C(c4cccs4)CC(=O)N3C2)cc1 (stereo unspecified)	-14.9%	?	-0.1%	1.1%	-33.5%	?
O=C(Oc1cc(Cl)ccc1Cl)c1ccc(N2CCOCC2)c([N+](=O)[O-])c1	?	-8.0%	-2.2%	-1.5%	-4.8%	15.8µM*
Nc1n[nH]c(N)c1N=Nc1ccc2c(c1)OCO2	-29.6%	0.6%	-7.2%	4.1%	10.9%	14.1µM*
Nc1c(N=Nc2ccc(S(=O)(=O)CCOS(=O)(=O)O)cc2)c(S(=O)(=O)O)cc2cc(S(=O)(=O)O)c(N=Nc3ccc(S(=O)(=O)CCOS(=O)(=O)O)cc3)c(O)c12	.	.	44.7µM*[quencher]	29.8%[201 µM]	.	.
COc1ccc(C2CC(=O)c3cc(-c4nc(-c5cccc([N+](=O)[O-])c5)cs4)c(=O)n(-c4ccccc4C)c3C2)cc1 (stereo unspecified)	-25.7%	0.5%	89.1µM*[quencher]	-16.0%[53 µM]	.	-11.0%
COc1cccc(CN(C)c2nc(-c3cccs3)nc3ccccc23)c1	-28.0%	?	-0.2%	5.0%	3.9%	?
SMILES	Tau fluor cs	Tau fibril FP	TR SRC2 fluor cs	TRb-SRC2 inh	GoLoco inh red	Tau ThT inhib
COCCNC(=O)c1ccc(-n2c(-c3ccccc3)cc3c2CCC(C)C3)cc1 (stereo unspecified)	?	8.3%	-22.4%	7.8%	.	-7.8%
Cc1cc(N2CCN(C)CC2)nc2ccc(NC(=O)c3ccccc3F)cc12	?	-1.7%	0.5%	7.7%	-5.4%	?
COC(=O)c1ccc(NC(=S)Nc2ccc(O)cc2)cc1	-12.7%	1.2%	2.3%	-13.6%	-1.6%	-14.6%
COc1ccc(C2=Nn3c(nnc3-c3cccc(OC)c3OC)SC2)c(OC)c1	.	.	-0.9%	6.9%	.	.
CCC(=O)Nc1nc(-c2ccc3c(c2)OCCO3)cs1	-8.4%	8.3%	-1.1%	2.5%	6.2%	?
Oc1cccc(NC(=S)N=Nc2c(O)[nH]c3ccccc23)c1	?	3.8%	?	19.5%	15.6%	10µM*
CC(C)=CCNc1ncnc2c1c(C#N)cn2[C@H]1O[C@@H](CO)[C@@H](O)[C@@H]1O	.	.	.	.	-4.7%[14.2 µM]	.
COc1cc(/C=N/N2C(=O)CSC2=S)cc(Br)c1O	?	?	?	?	303.9%	12.6µM*
Cc1nc2cnc(N(C)C)nc2n(CCC#N)c1=O	.	.	.	.	-5.0%	.
Cc1[nH]c2ccccc2c1N=Nc1cc(C(=O)O)cc(C(=O)O)c1	-7.8%	-0.4%	-2.6%	-12.3%	20.2%	?
